The panel holds about 79,000 compounds, 15% with a hit somewhere; the sample as a whole holds those more often. Values without a mark were called inactive. Active and inactive are the calls of the source. No stated cut-off is given here; in the data, active means growth inhibition above about 70%; inactive means the rest. Where a SMILES comes first, the peptide text is derived from it. The star is where a group is joined. Trt = c1ccc(C(c2ccccc2)(c2ccccc2)*)cc1; Cbz = O=C(OCc1ccccc1)*
Legend:
[1] = NCI Yeast Anticancer Drug Screen. Data for the rad50 strain (AID 155);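 further: 0% = growth of vehicle-only cultures of the same strain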; details: S. cerevisiae rad50 strain growth inhibition, hits give high values
Method in brief: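 Readout: growth inhibition relative to vehicle-treated cultures. Compound exposure was carried out in a genetically defined yeast strain deficient in DNA damage repair.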

[2] = NCI Yeast Anticancer Drug Screen. Data for the mec2-1 strain (AID 157); details: S. cerevisiae mec2-1 strain, hits give high values
Method in brief: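 Growth inhibition is read against vehicle-treated controls after compound exposure of the mec2-1 yeast strain, which is defective in DNA damage repair or cell cycle control.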

[3] = NCI Yeast Anticancer Drug Screen. Data for the sgs1 mgt1 strain (AID 161);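 further: 0% = growth of cultures given vehicle only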; details: S. cerevisiae sgs1 mgt1 strain, hits give high values
Method in brief: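 Percent growth inhibition was derived by comparing compound-exposed mutant yeast with vehicle-exposed cultures. The strain carries alterations in DNA damage repair.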

[4] = NCI Yeast Anticancer Drug Screen. Data for the cln2 rad14 strain (AID 165);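 further: 0% = growth equal to vehicle treated cultures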; details: S. cerevisiae cln2 rad14 strain, hits give high values
Method in brief: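 Growth inhibition, relative to vehicle-treated controls, is the read-out. The test organism is a yeast strain with defined genetic alterations, cln2 rad14.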

[5] = NCI Yeast Anticancer Drug Screen. Data for the bub3 strain (AID 167); details: S. cerevisiae bub3 mutant strain, hits give high values
Method in brief: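 Readout: yeast growth inhibition, expressed relative to vehicle-only wells. The test organism is a mutant strain from a panel with lesions in DNA repair or checkpoint genes.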

[6] = NCI Yeast Anticancer Drug Screen. Data for the mlh1 rad18 strain (AID 175); details: S. cerevisiae mlh1 rad18 strain growth inhibition, hits give high values
Method in brief: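 Cells of a genetically altered yeast strain, deficient in DNA damage repair, were treated with compound. Their growth was then compared with that of vehicle-treated cultures to give inhibition.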

[7] = at 5.0 µM (retest, dose inferred, filed as 0.5)
[8] = at 50.0 µM (retest, dose inferred, filed as 5.0)

| SMILES | growth inhibition [1, 7] | growth inhibition [1, 8] | growth inhibition ([1]; at 50.0 µM) | growth inhibition [2, 7] | growth inhibition [2, 8] | growth inhibition ([2]; at 50.0 µM) | growth inhibition [3, 7] | growth inhibition [3, 8] | growth inhibition ([3]; at 50.0 µM) | growth inhibition [4, 7] | growth inhibition [4, 8] | growth inhibition ([4]; at 50.0 µM) | growth inhibition [5, 7] | growth inhibition [5, 8] | growth inhibition ([5]; at 50.0 µM) | growth inhibition [6, 7] | growth inhibition [6, 8] | growth inhibition ([6]; at 50.0 µM) |
| --- | --- | --- | --- | --- | --- | --- | --- | --- | --- | --- | --- | --- | --- | --- | --- | --- | --- | --- |
| CCCCCCCCCCCCCCC(C(=O)O)S(=O)(=O)O (configuration not stated) | 0% | 85% (active) | 98.9% (active) | -1% | 58% | 99.7% (active) | -3% | 69% | 87% (active) | -2% | 70% (active) | 95.7% (active) | -4% | 66% | 99.6% (active) | 0% | 83% (active) | 99.6% (active) |
| O=c1cc(/C=C/c2ccccc2)cccc1O | 79% (active) | 97% (active) | 97.8% (active) | 90% (active) | 96% (active) | 98.2% (active) | 84% (active) | 99% (active) | 98.5% (active) | 56% | 98% (active) | 96.9% (active) | 97% (active) | 93% (active) | 97.5% (active) | 58% | 98% (active) | 97.9% (active) |
| CC(=O)C(C(=O)CCSCCO)C(SCCO)c1ccc(Cl)c(Cl)c1 (configuration not stated) | -1% | 64% | 59.4% | -3% | 63% | 79% (active) | -1% | 81% (active) | 71.8% (active) | -4% | 55% | 40.1% | -6% | 70% (active) | 62.4% | -3% | 73% (active) | 73.8% (active) |
| CCOC(=O)CCC(NC(=O)C(CSC(c1ccccc1)(c1ccccc1)c1ccccc1)NC(=O)OCc1ccccc1)C(=O)NC(CCC(=O)OCC)C(=O)NC(CCC(=O)OCC)C(=O)NC(CCC(=O)OCC)C(=O)NC(CSC(c1ccccc1)(c1ccccc1)c1ccccc1)C(=O)OC (configuration not stated) (Cbz-C(Trt)E(OEt)E(OEt)E(OEt)E(OEt)C(Trt)-OMe; configuration not given here) | 1% | 67% | 74.2% (active) | -7% | 63% | 75.8% (active) | -1% | 61% | 68% | 7% | 70% (active) | 82.3% (active) | -4% | 58% | 72.2% (active) | 2% | 73% (active) | 75.6% (active) |
| CC(C)(C)CC(C)(C)c1ccc(O)c(Cl)c1 | -3% | 93% (active) | 99.1% (active) | -3% | 90% (active) | 76.5% (active) | -2% | 50% | 91.2% (active) | -6% | 86% (active) | 49.9% | -4% | 90% (active) | 78.4% (active) | -4% | 95% (active) | 99.5% (active) |
| C1CCC(CC2CCC(NC3=NCCO3)CC2)CC1 (configuration not stated) | -23% | 97% (active) | 88.6% (active) | -12% | 96% (active) | 87.5% (active) | -22% | 99% (active) | 87.2% (active) | -8% | 91% (active) | 88.2% (active) | -35% | 98% (active) | 91.2% (active) | -9% | 99% (active) | 84.3% (active) |
| Cc1c2cnccc2c(C)c2c1sc1ccccc12 | 92% (active) | 88% (active) | 96.5% (active) | 80% (active) | 96% (active) | 73.5% (active) | 87% (active) | 96% (active) | 90.2% (active) | 65% | 91% (active) | 75.5% (active) | 56% | 93% (active) | 81.3% (active) | 96% (active) | 92% (active) | 97.7% (active) |
| COc1ccc(C2COc3c(ccc(O)c3O)C2)cc1OC (configuration not stated) | -14% | 28% | 25.2% | 1% | 55% | 43.6% | -3% | 66% | 40.1% | 0% | 41% | 55.7% | 0% | 26% | 32.9% | 0% | 74% (active) | 40.2% |
| c1ccc2c(c1)nc1cc(NC3CCCCC3)c(=NC3CCCCC3)cc-1n2C1CCCCC1 | 8% | 4% | 44.5% | 0% | 5% | 37.6% | -7% | 2% | 42.8% | -1% | -13% | 23.3% | -3% | 16% | 39.8% | 0% | -49% | 16.6% |
| NC(=S)c1cccc(OCCCOc2ccccc2)c1 | 2% | 4% | 99.2% (active) | 0% | 14% | 99.6% (active) | 11% | 17% | 98.7% (active) | -8% | 1% | 98.2% (active) | 6% | 13% | 99.5% (active) | 4% | 30% | 99.3% (active) |
| COc1ccc(/C=C2\CN(C)C/C(=C\c3ccc(OC)c(OC)c3OC)C2=O)c(OC)c1OC | 27% | 96% (active) | 85.4% (active) | 1% | 97% (active) | 93.5% (active) | 7% | 98% (active) | 92% (active) | 7% | 86% (active) | 91.2% (active) | 14% | 96% (active) | 95.8% (active) | -4% | 97% (active) | 91.3% (active) |
| N#CC1C(=O)NC(=O)CC1c1ccccc1 (configuration not stated) | 10% | 99% (active) | 99.2% (active) | -10% | 99% (active) | 99.2% (active) | 10% | 99% (active) | 99% (active) | 10% | 99% (active) | 99.3% (active) | 0% | 99% (active) | 99.3% (active) | 13% | 99% (active) | 99.2% (active) |
| O=C1Oc2ccccc2C(=O)/C1=C/N1C(=O)/C(=C/c2ccc([N+](=O)[O-])cc2)SC1=S | 2% | 68% | 82.5% (active) | -4% | 82% (active) | 90% (active) | 22% | 93% (active) | 96.7% (active) | 3% | 83% (active) | 92.1% (active) | 7% | 49% | 85% (active) | 11% | 77% (active) | 86.3% (active) |
| COc1cccc2c1C(=O)c1c(O)c3c(c(O)c1C2=O)C[C@@](O)(C(C)=O)C[C@@H]3OC1CC(N(CCO)Cc2ccccc2)C(O)C(C)O1 (some centres not stated) | 97% (active) | 99% (active) | 91.2% (active) | 99% (active) | 100% (active) | 91.3% (active) | 95% (active) | 99% (active) | 91.5% (active) | 90% (active) | 97% (active) | 90.8% (active) | 98% (active) | 99% (active) | 89.4% (active) | 95% (active) | 99% (active) | 90.8% (active) |
| C/C=C/C=C1\C=Cc2c(C(=O)OC)coc(=O)c21 | -9% | 85% (active) | 92% (active) | 14% | 91% (active) | 94.2% (active) | 7% | 85% (active) | 76.3% (active) | -9% | 76% (active) | 62.8% | 15% | 96% (active) | 94% (active) | 14% | 97% (active) | 95% (active) |
| CN(C)C1=NC2=S(SC(Nc3ccccc3)=N2)S1 (configuration not stated) | -4% | 15% | 10.8% | -7% | 33% | -1% | 10% | 28% | -19.1% | 10% | 24% | -0.75% | 3% | 20% | 44% | 24% | 43% | -7.4% |
| Oc1ccccc1N=CC1CCCCC1 | -61% | 40% | 69% | -27% | -24% | 37.1% | -33% | -23% | 28.4% | -53% | -31% | 17% | 9% | 46% | 74% (active) | -32% | 20% | 66.2% |
| Cn1c(CN(Cc2nc3ccccc3n2C)Cc2nc3ccccc3n2C)nc2ccccc21 | 7% | 73% (active) | 76.7% (active) | 2% | 85% (active) | 87.9% (active) | 3% | 72% (active) | 69.7% | 3% | 89% (active) | 68.8% | 4% | 47% | 56.2% | 3% | 80% (active) | 56% |
| Cc1ccc(S(=O)(=O)N/N=C2/CC[C@H](C(C)(C)C)C[C@@H]2C)cc1 | 9% | 96% (active) | 86.2% (active) | -15% | 97% (active) | 90% (active) | -2% | 98% (active) | 77.4% (active) | -35% | 85% (active) | 87.7% (active) | -18% | 97% (active) | 84.7% (active) | -1% | 98% (active) | 76.3% (active) |

— PubChem BioAssay (NCI)
